Assay outcomes: PubChem BioAssay, several laboratories
Mcl1-Noxa inh: disrupts binding of human Mcl-1 to Noxa peptide | Q07820 | TR-FRET Mcl-1/Noxa peptide binding, 2 h | inhibition, % at 21.7 µM | hit rate 1.5% among 220,000 | AID 1022;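 active = compounds that cut the protein-peptide binding signal by more than 50% relative to plate controls in a single-dose test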;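 note: His-tagged Mcl-1 with rhodamine Noxa BH3 peptide and terbium anti-His antibody; 0% = Mcl-1 plus Noxa peptide wells and 100% = peptide-only wells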
p47phox inh: p47phox (human) inhibition | P14598 | p47phox/p22phox peptide binding, fluorescence polarization, 2 h | inhibition, % at 24.7 µM | hit rate 0.53% among 220,000 | AID 1274;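 note: 0% = p47phox with labelled peptide and 100% = labelled peptide alone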
Mcl1 Bid PPI: Mcl-1/Bid interaction inhibition; hit rate 0.97% among 220,000; TR-FRET Mcl-1/Bid-Dy647 peptide binding, 1536-well; Q07820; inhibition, % at 21.7 µM;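 active = compounds that cut the binding signal by more than half at the single screening dose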;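 note: His-tagged Mcl-1 with europium anti-His antibody binding Bid BH3 peptide; 0% = Mcl-1 plus peptide wells and 100% = peptide-only wells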
Bim-Mcl-1: human Bim-Mcl-1 interaction inhibition | Q07820 | Bead-based flow cytometry, Bim peptide-Mcl-1 binding | inhibition, % at 10 µM | hit rate 0.1% among 190,000; in the data active = inhibition above about 40%;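 note: 0% = no compound tracer wells and 100% = peptide blocker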
14-3-3 Bad PPI: disrupts binding of bovine 14-3-3 zeta to phospho-Bad peptide; P63103; TR-FRET 14-3-3zeta/Dy647-pBad peptide displacement, 1 h; inhibition, % at 21.7 µM; hit rate 0.71% among 220,000; AID 781;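 active = inhibition above about 70%, limit read from the data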;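 note: 0% = full 14-3-3 plus peptide FRET controls and 100% = background without 14-3-3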
Target sequence (P63103 whole entry, looked up): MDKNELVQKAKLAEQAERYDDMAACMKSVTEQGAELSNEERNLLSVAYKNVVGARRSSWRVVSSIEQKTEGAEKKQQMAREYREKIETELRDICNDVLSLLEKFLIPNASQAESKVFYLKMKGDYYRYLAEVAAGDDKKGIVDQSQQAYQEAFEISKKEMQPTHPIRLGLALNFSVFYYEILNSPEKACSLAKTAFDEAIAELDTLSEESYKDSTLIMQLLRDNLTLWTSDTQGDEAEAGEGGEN
eIF4E-4G inh: eIF4E/eIF4G interaction inhibition in translation initiation; P63073+Q04637; hit rate 0.37% among 220,000; AID 782; TR-FRET eIF4E-eIF4GI(517-606) binding, 2 h; inhibition, % at 21.7 µM;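 note: 0% = full FRET control wells and 100% = background wells lacking eIF4GI fragment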
* = called active by the depositor; / = not tested or not shown; [ ] = remark or other dose. Hits are enriched below; roughly 3.4% of the tested compounds scored in any of these assays.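 Rule for the calls, unless noted: active = inhibition above about 30% (limit read from the data); inactive = the rest.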

SMILES	Mcl1-Noxa inh	p47phox inh	Mcl1 Bid PPI	Bim-Mcl-1	14-3-3 Bad PPI	eIF4E-4G inh
CCOc1ccccc1OCc1nn2c(COc3ccccc3)nnc2s1	-35.8	-15.8	3.1	-13.0	-7.5	31.6*
CCCCN(C(=O)CSc1nnc(-c2ccc(OC)cc2)n1C(C)C)c1c(N)n(Cc2ccccc2)c(=O)[nH]c1=O	61.8*	-19.9	3.8	-5.0	1.5	-1.9
CCn1c(Cc2cccs2)nnc1SCC(=O)NC(C)(C)C	1.6	1.8	-2.5	-6.0	-3.2	-0.5
O=C(CCN1CCCCC1c1cccnc1)NCc1ccccc1 (stereo not given)	17.2	-12.6	-13.3	-2.0	-10.4	6.2
Cc1ccc(OCCN2CCN(CC(O)Cn3c4ccccc4c4ccccc43)CC2)cc1 (stereo not given)	-7.0	5.9	65.7*	-1.0	40.5	2.8
COc1cccc(/C=C/C(=O)N2CCN(c3n[nH]c(=O)[nH]c3=O)CC2)c1OC	12.3	-9.6	2.0	0.0	-10.4	-2.4
Cc1[nH]c(=S)c(C#N)c(-c2ccccc2)c1C(=O)Nc1ccccc1	-14.2	-10.3	-58.2	/	-3.2	32.2*
O=S(=O)(c1ccccc1F)N1CCN(Cc2nc3ccccc3[nH]2)CC1	20.0	-12.9	79.2*	-2.0	81.7*	3.3
CCCC(=O)Nc1nnc(-c2cccc(OCC)c2)s1	6.3	-0.5	86.0*	-2.0	12.2	-7.4
O=C(O)C(CC1CCCCC1)N1CCS(=O)(=O)CC1 (stereo not given)	8.0	0.1	13.2	-5.0	6.9	-0.8
CC1=NN(c2ccccc2)C(=O)/C1=C/c1c(O)n(-c2ccc(F)c(Cl)c2)[nH]c1=O	85.8*	-45.4	40.5	-3.0	11.4	22.3
Cc1ccc(C)c(N2CCN(C(=O)C(Cc3ccccc3)n3cccc3)CC2)c1 (stereo not given)	5.5	-5.4	-11.9	2.0	9.4	67.2*[fluorescence artefact?]
Cc1ccccc1NC(=O)N1C2CCC1CC(O)(c1cccnc1)C2 (stereo not given)	13.1	-0.9	-10.9	0.0	7.6	-3.6
Cc1ccc(C(=O)COc2nc(C)nc3ccccc23)cc1	-16.3	0.7	-13.8	0.0	-1.1	1.2
Cc1ccccc1Nc1nc(-c2sc(NC(=O)c3ccccc3)nc2C)cs1	40.5	-36.1	-17.2	-2.0	38.2	-33.1
CCN(CC(=O)Nc1cccc(C(C)=O)c1)S(=O)(=O)c1ccccc1	1.5	1.6	-34.5	0.0	0.1	2.8
CC(C)N(C(=O)CSc1nnnn1-c1ccc2c(c1)OCO2)C(C)C	-0.9	-10.2	65.0*	-3.0	-11.2	0.4
CCOc1ccc(-n2c(SCC(=O)Nc3ccccc3CC)nc3n[nH]c(C)c3c2=N)cc1	12.4	-1.5	-3.9	-2.0	19.4	-2.6
C=CCn1cc(C(=O)NCc2ccco2)c(=O)c2cc(S(=O)(=O)N3CCCCCC3)ccc21	1.2	-21.5	91.4*	-1.0	-10.7	-6.3
COc1ccc([N+](=O)[O-])cc1NC(=O)CSc1ncccn1	10.2	-2.7	6.0	-2.0	2.2	-1.4
Cc1noc(NS(=O)(=O)c2ccc(NC(=O)CSc3nc4ccccc4s3)cc2)c1C	64.5*	-22.4	9.4	2.0	2.8	-0.2
CCOC(=O)N1CCN(c2c(NCCCN(CC)CC)c(=O)c2=O)CC1	2.9	1.1	-26.7	-4.0	-4.0	-6.3
Nc1c2c(nc3ccc(Br)cc13)N(C1CCCCC1)CC2	68.0*	0.1	5.9	0.0	25.5	-0.6
N#Cc1ccccc1Cn1c(-c2cscn2)nc2ccccc21	5.9	-2.4	79.2*	1.0	-3.8	1.3
Cc1nc(NC(=O)c2ccco2)sc1-c1csc(Nc2ccc(Cl)cc2)n1	62.2*	-50.3	24.9	-2.0	32.1	2.1
SMILES	Mcl1-Noxa inh	p47phox inh	Mcl1 Bid PPI	Bim-Mcl-1	14-3-3 Bad PPI	eIF4E-4G inh
CN(C)c1ccc(Nc2nc(N)c([N+](=O)[O-])c(N3CCOCC3)n2)cc1	82.7*	1.6	-12.2	1.0	-15.7	2.8
C=C1CCN([C@H](C(=O)OCc2cccc(C)c2)C(C)C)S(=O)(=O)c2ccccc21	-8.9	0.3	-41.0	/	-8.8	-6.8
COc1cc(/C=C(\C#N)C(=O)Nc2cccc3ncccc23)ccc1O	22.1	-3.7	-35.9	1.0	-10.6	-3.0
O=C(O)CCn1cc(/C=C\C(=O)c2ccc(Cl)cc2)c(-c2cccc(Br)c2)n1	19.6	-32.5	58.3*	-2.0	-4.0	6.2
COc1ccc(CCNC(=O)Cn2c(=O)[nH]c3ccsc3c2=O)cc1OC	3.7	-4.8	-13.5	1.0	-4.6	0.4
COC(=O)C(C)Sc1ccc2nnc(-c3ccccc3)n2n1 (stereo not given)	9.6	-9.9	-18.0	2.0	-11.4	0.8
